Only some compounds are listed: those with a hit (about 2.6% of all), similar ones and a draw of the others.
EBV LMP1 NFkB: EBV LMP1-driven NF-kappaB luciferase reporter inhibitors, primary screen, cell-based, luminescence, single point. hit rate 0.69% among 350,000. inhibition, % at 12.5 µM. LMP1-induced NF-kappaB luciferase reporter cells; in the data active = inhibition above about 41%;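 note: 0% = neutral control wells and 100% = reference inhibitor control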
TROY signal inh: inhibitors of TROY-driven NF-kB signaling, primary screen, Q293 LMP1-TROYcd cells, NF-kB luciferase, uHTS. Q293 LMP1-TROYcd NF-kB luciferase reporter, 4 h. inhibition, % at 10 µM. hit rate 0.98% among 360,000;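 active = compounds whose plate-normalised and pattern-corrected inhibition of the luciferase reporter signal at the single screening dose is 50% or more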
LGR2 antag: inhibitors of bursicon-induced LGR2 CRE-luciferase signal, primary screen, cell-based, HEK293, CRE-luciferase reporter, bursicon stimulation; hit rate 0.35% among 380,000; bursicon-stimulated, 4 h; inhibition, % at 9.99 µM; Drosophila bursicon receptor LGR2 (rickets);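 active = drop in luminescence signal, shown as inhibition above about 50% in the replicate tests, limit read from the data, passing the limit was not always enough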;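 note: agonist challenge used bursicon conditioned medium at about half maximal strength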
HSP90 refold inh: HSP90 inhibitors, primary screen, cell lysate, luminescence; Rabbit reticulocyte lysate, luciferase refolding luminescence, 3 h; hit rate 0.91% among 290,000; inhibition, % at 5.6 µM;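 active = inhibition above the screen-wide mean plus 3 SD, computed separately per campaign, cut at about 16% in these data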;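 note: 0% = DMSO wells and 100% = 60 µM geldanamycin wells; inhibitors lower the luminescence because luciferase stays unfolded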
aDG glyco up: activators of alpha-DG glycosylation, primary screen, uHTS, Pro5-aDG cells, AlphaScreen; alpha-DG glycosylation AlphaScreen (IIH6); 0% Pro5, 100% B10-LARGE cell signal; activation, % at 10 µM; hit rate 0.22% among 360,000;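 active = activation of at least 8% versus controls, or a plate z-score of at least 8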;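 note: Pro5 are CHO cells carrying HIG-tagged alpha-DG that lacks glycosylation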
TWEAK Fn14 block: inhibitors of TWEAK-Fn14 signaling, primary screen, luciferase reporter cells, uHTS; TWEAK-stimulated Fn14 reporter cells, luciferase luminescence, 8 h; inhibition, % at 10 µM; hit rate 2% among 360,000; AID 1159606, 2016; in the data active = inhibition above about 50%
Active calls of the source: *; ! = not active in a repeat.

`Cc1noc(C)c1-c1ccc2ncnc(NCC3CCCCN3C)c2c1` (stereo not drawn) gave EBV LMP1 NFkB 18, TROY signal inh 6, LGR2 antag 3, aDG glyco up 0 and TWEAK Fn14 block 6.
Screening CC1CCCC(NC(=O)COC(=O)c2c[nH]c(=O)[nH]c2=O)C1C (stereo not drawn) returned EBV LMP1 NFkB 2, HSP90 refold inh -1, aDG glyco up 0 and TWEAK Fn14 block 55*.
CCOc1ccccc1C(=O)NC1CC2CCCC(C1)N2Cc1nnnn1Cc1ccco1 (stereo not drawn) was read as EBV LMP1 NFkB 57*, TROY signal inh -4, HSP90 refold inh 2, aDG glyco up 0 and TWEAK Fn14 block -8.
`COc1ccccc1NC(=O)N(Cc1cccs1)Cc1cc2cc3c(cc2[nH]c1=O)OCO3` gave EBV LMP1 NFkB 8, TROY signal inh 18, LGR2 antag -6, HSP90 refold inh -1, aDG glyco up 0 and TWEAK Fn14 block 67*.
O=C(CSc1nnc2nnc3ccccc3n12)N1CCOCC1 was read as EBV LMP1 NFkB 19, TROY signal inh 68*, LGR2 antag -14, HSP90 refold inh 1, aDG glyco up 1 and TWEAK Fn14 block 64*.
`Nc1ccc(-c2ncc(-c3ccccc3)o2)cc1` gave EBV LMP1 NFkB 28, TROY signal inh 34, LGR2 antag -16, HSP90 refold inh 7, aDG glyco up 0 and TWEAK Fn14 block 68*.
`COc1ccc(-c2cnc3c(c2)C(=O)N([C@@H](C)CO)C[C@@H](C)[C@H](CN(C)C(=O)C2CCC2)O3)cc1` gave LGR2 antag 3.
CCc1nnc(NC(=O)CN2CCN(Cc3cccc(F)c3)CC2)s1 was read as EBV LMP1 NFkB -3, TROY signal inh -11, LGR2 antag -2, HSP90 refold inh 1, aDG glyco up 0 and TWEAK Fn14 block 53*.
C=CCNc1nc(NCC)nc(N2CCOCC2)n1 was read as EBV LMP1 NFkB 3, TROY signal inh 14, HSP90 refold inh -1, aDG glyco up 0 and TWEAK Fn14 block 6.
Screening CCCC#Cc1ccc2c(c1)O[C@H](CN(C)C(=O)NC(C)C)[C@H](C)CN([C@@H](C)CO)S2(=O)=O returned LGR2 antag -40.
For Cc1cccc(OCC(=O)Nc2cc(NC(=O)COc3cccc(C)c3C)cc(C(=O)O)c2)c1C the results were EBV LMP1 NFkB -1, TROY signal inh -8, LGR2 antag 17, HSP90 refold inh 2, aDG glyco up 0 and TWEAK Fn14 block -17.
`O=C(C[C@H]1C=C[C@H](NC(=O)Nc2ccc(C(F)(F)F)cc2)[C@H](CO)O1)NCCN1CCCC1` gave LGR2 antag -7.
Screening CC(=O)Oc1ccc(C(=O)Nc2cccnc2)cc1 returned EBV LMP1 NFkB 85*, TROY signal inh 31, LGR2 antag 1, HSP90 refold inh 0, aDG glyco up 0 and TWEAK Fn14 block -29.
O=S(=O)(NC1CC1)c1ccc(Cl)cc1F was read as EBV LMP1 NFkB -9, TROY signal inh 2, LGR2 antag -10, HSP90 refold inh 0, aDG glyco up 0 and TWEAK Fn14 block 99*.
`Cc1ccccc1C(=O)NC1CCN(Cc2ccccc2)CC1` gave EBV LMP1 NFkB 3, TROY signal inh -10, LGR2 antag 2, HSP90 refold inh 0, aDG glyco up 0 and TWEAK Fn14 block 0.
For COc1ccc2c3c([nH]c2c1)[C@@H](CO)N(C(=O)C1CCOCC1)CC31CCN(C(=O)NC(C)C)CC1 the results were LGR2 antag 15.
For CCCN(C)C[C@H]1OCCCC[C@@H](C)Oc2ccc(NS(=O)(=O)c3cccs3)cc2C(=O)N([C@H](C)CO)C[C@@H]1C the results were LGR2 antag 2.
Screening CO[C@@H](C(=O)N(C)C[C@@H]1OCc2ccccc2-c2c(n(C)c3ccccc23)C(=O)N([C@H](C)CO)C[C@@H]1C)c1ccccc1 returned LGR2 antag -3.
